Calls of active or inactive are those of the source. Calls follow the shape of the dose curve; as a rule, active = well fitted activation curve with a large enough effect in the repeat runs; inconclusive = weak or mixed curves; inactive = flat fitted curve, though single readings scatter. Where a SMILES comes first, the peptide text is derived from it.
Assay: A CellTox Green Cytotoxicity Assay to monitor cytotoxicity in HepG2 cells - 0 hour (AID 1224882); also: nearly all actives have a fitted effect of over 35% in size
Conditions: CellTox Green fluorescence; series mostly up to 76.8 µM; cytotoxicity: at the top concentration
Excerpt: National Center for Advancing Translational Sciences [NCATS]
NIH Chemical Genomics Center [NCGC]
U.S. Environmental Protection Agency [EPA]
National Institutes of Environmental Health Sciences [NIEHS]
National Toxicology Program [NTP]
Cell-based models are critical for drug discovery. Determining the natural cytotoxic effects resulting from test compounds is an essential research activity. A CellTox Green Cytotoxicity Assay to monitor cytotoxicity in real time of continues cell culture during 40 hours of the compound treatment was used to screen Tox21 10K library compounds in HepG2 cells. CellTox Green Cytotoxicity Assay is a nonlytic, homogeneous, biofluorescent method to measure cytotoxicity in cell culture after experimental manipulation. The assay system uses a proprietary asymmetric cyanine dye that is excluded from viable cells but preferentially stains the dead cell's DNA. […] Viable cells produce no appreciable increases in fluorescence. Therefore, the fluorescence signal produced by the binding interaction with dead cell DNA is proportional to cytotoxicity.
The mixture of HepG2 cell suspension and reagents were dispensed at 600cells/6 ul/well in 1536-well tissue culture treated black solid bottom plates using a Multidrop dispenser. After the assay plates were incubated at a 37 C/5% CO2 incubator for 5 hours, 23 nL of compounds dissolved in DMSO, positive and negative controls was transferred to the assay plate by a pintool work station. The plates were incubated at 37 C for 40 hours. The fluorescence intensity were measured at 0h, 8h, 16h, 24h, 32h and 40h time points using ViewLux plate reader during compound treatment.
% is scaled to controls: 0 for no effect and ±100 for the full control effect.

| Structure (SMILES) | cytotoxicity |
| --- | --- |
| COC(=O)/C=C\C(=O)O | -4.13% (inactive) |
| CCCCCCCCCCOC(C)=O | 3.38% (inactive) |
| O=C(Cn1ccnc1[N+](=O)[O-])NCc1ccccc1 | -4.17% [at 35.3 µM] (inactive) |
| CC(=O)C(C)O (stereo not given) | 2.05% (inactive) |
| CC(=O)O[Si](C)(OC(C)=O)OC(C)=O | -4.74% (inactive) |
| CC(C)C[C@@H]1[C@H](c2ccccc2)OC(=O)N1CCCN1CCCCCC1 | -1.93% [at 35.3 µM] (inactive) |
| COc1cc(/C=C/C(N)=O)cc(OC)c1OC | -26.3% [at 35.3 µM] (inactive) |
| CC(=O)CCC1=C(C)CCCC1(C)C | -0.567% (inactive) |
| O=C(NCN1CCOCC1)c1cnccn1 | 1.38% [at 35.3 µM] (inactive) |
| CC(CO)(CO)CO | 1.16% (inactive) |
| CCC(=O)CC | 4.9% (inactive) |
| O=C1CCCCO1 | -0.73% (inactive) |
| C[Si]1(C)O[Si](C)(C)O[Si](C)(C)O[Si](C)(C)O[Si](C)(C)O1 | 3.57% (inactive) |
| Cn1c(=O)c2[nH]c(Br)nc2n(C)c1=O | -7.45% [at 35.3 µM] (inactive) |
| CC1=C(C(=O)O)N2C(=O)[C@@H](NC(=O)[C@H](N)C3=CCC=CC3)[C@H]2SC1 | -2.14% [at 35.3 µM] (inactive) |
| CN(C)CCN(C)CCO | 0.591% (inactive) |
| NCC1(Cc2noc(=O)[nH]2)CCCCC1 | -4.37% (inactive) |
| OC1OCCOC1O (stereo not given) | -0.924% (inactive) |
| C=CCCCCCCCC | -1.03% (inactive) |
| O/N=C/C=N/O | 1.59% (inactive) |

| Structure (SMILES) | cytotoxicity |
| --- | --- |
| Cc1cc(C)c(C(=O)O)c(C)c1 | 0.492% (inactive) |
| CC(C)=CCC/C(C)=C/COC=O | -0.591% (inactive) |
| CC(=O)O[C@@H]1CC2CCC1(C)C2(C)C (stereo not given in full) | -3.16% (inactive) |
| CCCC(=O)Nc1ccc(OCC(O)CNC(C)C)c(C(C)=O)c1 (stereo not given) | -0.801% [at 35.3 µM] (inactive) |
| c1ccc2c(CC3=NCCN3)cccc2c1 | -13.3% [at 35.3 µM] (inactive) |
| C#CCN[C@@H]1CCc2ccccc21 | -12.1% [at 35.3 µM] (inactive) |
| CC(=O)N[C@@H](CO)C(=O)N[C@@H](CC(=O)O)C(=O)N[C@@H](CCCCN)C(=O)N1CCC[C@H]1C(=O)O (Ac-SDKP-OH) | 0.15% [at 35.3 µM] (inactive) |
| [O]=[Mo](=[O])=[O] | -4.74% [at 15.8 µM] (inactive) |
| CC1=C(C(=O)O)N2C(=O)[C@@H](NC(=O)[C@H](N)c3ccccc3)[C@H]2SC1 | 10.3% [at 35.3 µM] (inactive) |
| C=C(C)c1cccc(C(C)(C)N=C=O)c1 | -0.334% (inactive) |
| CO[C@@]1(NC(=O)Cc2cccs2)C(=O)N2C(C(=O)O)=C(COC(N)=O)CS[C@@H]21 | 1.24% [at 35.3 µM] (inactive) |
| O=[N+]([O-])c1c(Cl)cc(Cl)cc1Cl | 0.0526% (inactive) |
| O=C1OCCO1 | -1.03% (inactive) |
| CCO | 0.798% (inactive) |
| OC1(c2ccc(Cl)cc2)CCNCC1 | -11.7% [at 35.3 µM] (inactive) |
| CC(C)OC(=O)CCC(=O)OC(C)C | -3.85% (inactive) |
| CC(=O)OCC(=O)Nc1cc(C#N)cc(NC(=O)COC(C)=O)c1Cl | -2.84% [at 35.3 µM] (inactive) |
| CCCCCc1cccc(=O)o1 | 1.45% (inactive) |
| C=CCCCC | 1.14% (inactive) |
| C=CC(=O)OCC1CCCO1 (stereo not given) | -6.4% (inactive) |

Reference: PubChem BioAssay (Tox21)
